In ChEMBL document CHEMBL4296183, “CO-ADD screening of NIH NCI Natural Product Set III” (2020) one finds Inhibition data, which are given here for 25 molecules.

In one assay the test system is Staphylococcus aureus. The assay is described as follows: Antibacterial activity against Staphylococcus aureus MRSA ATCC 43300 (CO-ADD:GP_020); MIC in CAMBH media using NBS plates, by Resazurin F(560/590). Format: functional. Conditions: Concentration 20 uM, ASSAY_TEST Inhibition of Bacterial Growth, detection method Resazurin, Fluorescence (ex560/em590), MEDIA CAMHB, plate type 384well, CORNING #3640, time 18 hr. A general note: The colour change of resazurin is a common sign of viable cells or microbes.

The next assay deals with Acinetobacter baumannii. The assay is described as follows: Antibacterial activity against Acinetobacter baumannii ATCC 19606 (CO-ADD:GN_034); MIC in CAMBH media using NBS plates, by Resazurin F(560/590). Particulars: Concentration 20 uM, ASSAY_TEST Inhibition of Bacterial Growth, detection method Resazurin, Fluorescence (ex560/em590), MEDIA CAMHB, plate type 384well, CORNING #3640, time 18 hr. Format: functional.

Another assay deals with Escherichia coli. Kind of assay: Antibacterial activity against Escherichia coli ATCC 25922 (CO-ADD:GN_001); MIC in CAMBH media using NBS plates, by Resazurin F(560/590). Format: functional. Particulars: Concentration 20 uM, ASSAY_TEST Inhibition of Bacterial Growth, detection method Resazurin, Fluorescence (ex560/em590), MEDIA CAMHB, plate type 384well, CORNING #3640, time 18 hr.

The next assay concerns Klebsiella pneumoniae. Particulars: Concentration 20 uM; ASSAY_TEST Inhibition of Bacterial Growth; detection method Absorption (OD600); MEDIA CAMHB; plate type 384well; NBS; CORNING #3640; time 18 hr.
In the next assay the test system is Candida albicans. Conditions: 20 µM.
For another assay, the system named is Cryptococcus neoformans. Particulars: Concentration 20 uM; ASSAY_TEST Inhibition of Fungal Growth; detection method Resazurin; Absorption (OD600-OD570); plate type 384well; NBS; CORNING #3640.

For some assays here: Potency and affinity values are given separately.

As to `CC(=O)CCCCn1c(=O)c2c(ncn2C)n(C)c1=O` [PENTOXIFYLLINE], the Inhibition (commonly the relative decrease from the control value, in per cent) in the assay on Staphylococcus aureus is 0.21%; in the assay with Acinetobacter baumannii, 0.79%; with Escherichia coli it was 9.18%; in the assay on Klebsiella pneumoniae, -2.03%; in the assay with Candida albicans it was 4.24%; in the assay with Cryptococcus neoformans, -13.02%.

Consider `COc1cc(/C=C/C(=O)CC(=O)/C=C/c2ccc(O)c(OC)c2)ccc1O` [CURCUMIN], for which the Inhibition was 13.57% in the assay on Staphylococcus aureus; -16.03% in the assay with Acinetobacter baumannii; 0.88% in the assay on Escherichia coli; 14.8% in the assay with Klebsiella pneumoniae; -4.9% with Candida albicans; -10.45% in the assay with Cryptococcus neoformans.

As to `COc1cc2c3c(c4ccc(OC)c(OC)c4c2cc1OC)CN1CCC[C@@H]1C3` [TYLOCREBRINE], the Inhibition with Staphylococcus aureus is 23.41%; in the assay on Acinetobacter baumannii, -4.59%; with Escherichia coli, 1.54%; with Klebsiella pneumoniae it was 13.12%; in the assay with Candida albicans it was -1.43%; in the assay with Cryptococcus neoformans, -6.05%.

Consider `COc1c2occc2cc2ccc(=O)oc12` [METHOXSALEN], for which the Inhibition in the assay on Staphylococcus aureus was 3.08%; with Acinetobacter baumannii, -6.09%; in the assay with Escherichia coli, 2.12%; in the assay on Klebsiella pneumoniae, 4.76%; in the assay on Candida albicans it was -3.39%; with Cryptococcus neoformans it was -9.6%.

In the case of `COc1ccc2c(c1)O[C@H]1c3ccc(O)cc3OC[C@@H]21`, the Inhibition in the assay on Staphylococcus aureus is 7.33%; in the assay on Acinetobacter baumannii, -10.59%; in the assay on Escherichia coli, 8.35%; in the assay on Klebsiella pneumoniae, -2.42%; with Candida albicans it was 12.9%; in the assay on Cryptococcus neoformans, -18.12%.

Regarding `CC[C@]1(O)C[C@H]2CN(CCc3c([nH]c4ccccc34)[C@@](C(=O)OC)(c3cc4c(cc3OC)N(C=O)[C@H]3[C@@](O)(C(=O)OC)[C@H](OC(C)=O)[C@]5(CC)C=CCN6CC[C@]43[C@@H]65)C2)C1.O=S(=O)(O)O` [VINCRISTINE SULFATE], the Inhibition was -14.43% in the assay on Staphylococcus aureus; -6.71% in the assay on Acinetobacter baumannii; 2.79% in the assay with Escherichia coli; 1.69% in the assay with Klebsiella pneumoniae; -0.39% in the assay with Candida albicans; -1.83% with Cryptococcus neoformans.

`COc1cc2c(c(OC)c1OC)-c1ccc(OC)c(=O)cc1[C@@H](NC(C)=O)CC2` [COLCHICINE]: the Inhibition in the assay with Staphylococcus aureus was -2.4%; with Acinetobacter baumannii it was -6.56%; with Escherichia coli it was 3.55%; with Klebsiella pneumoniae it was 3.13%; with Candida albicans, -0.28%; in the assay on Cryptococcus neoformans it was -9.86%.

Regarding `CC(C)=CC(=O)OC1C2C(C)C(=O)OC2C(O)C(C)C2C=CC(=O)C21C` (centres undefined), the Inhibition is 8.65% in the assay with Staphylococcus aureus; -2.16% in the assay with Acinetobacter baumannii; -1.23% in the assay on Escherichia coli; 13.7% with Klebsiella pneumoniae; 0.18% in the assay with Candida albicans; -5.72% in the assay with Cryptococcus neoformans.

For `COC1/C=C\C=C(/C)C(=O)NC2=CC(=O)C(N)=C(CC(C)CC(OC)C(O)C(C)/C=C(\C)C1OC(N)=O)C2=O` (centres undefined), the Inhibition in the assay on Staphylococcus aureus was 2.59%; with Acinetobacter baumannii, -32.33%; with Escherichia coli, -4.57%; in the assay on Klebsiella pneumoniae, 4.53%; with Candida albicans, -0.48%; in the assay with Cryptococcus neoformans it was -11.91%.

As to `C=C1C(=O)OC2CC1C(O)C/C(C)=C/CC/C(C)=C/C(O)CC2C` (centres undefined), the Inhibition in the assay on Staphylococcus aureus was 8.79%; in the assay on Acinetobacter baumannii, -8.51%; in the assay with Escherichia coli it was 8%; with Klebsiella pneumoniae, 4.77%; with Candida albicans, 2.83%; in the assay with Cryptococcus neoformans, -14.61%.

On to `C=C1C(=O)OC2CC3(C)CCCC(C)C3=CC12` (centres undefined), for which the Inhibition in the assay on Staphylococcus aureus was 9.16%; with Acinetobacter baumannii, -5.59%; in the assay on Escherichia coli, -1.07%; in the assay on Klebsiella pneumoniae, 10.15%; with Candida albicans, 0.7%; in the assay on Cryptococcus neoformans it was -3.97%.

For `O=c1oc2cc(O)ccc2c2oc3cc(O)ccc3c12` [COUMESTROL], the Inhibition in the assay with Staphylococcus aureus is 0.36%; in the assay with Acinetobacter baumannii it was -8.94%; with Escherichia coli, 2.17%; with Klebsiella pneumoniae it was -3.39%; with Candida albicans, 2.68%; in the assay on Cryptococcus neoformans, 17.46%.

For `CC(=O)Oc1ccc2ccc(=O)oc2c1OC(C)=O`, the Inhibition with Staphylococcus aureus is 18.68%; in the assay on Acinetobacter baumannii, -10.5%; in the assay with Escherichia coli, 2.34%; in the assay with Klebsiella pneumoniae, 9%; in the assay with Candida albicans, -1.13%; with Cryptococcus neoformans it was -4.56%.

For the molecule `O=C1c2cc(O)c(O)cc2O[C@H](c2ccc(O)c(O)c2)[C@H]1O`, the Inhibition was 16.46% with Staphylococcus aureus; -11.64% in the assay with Acinetobacter baumannii; 7.15% in the assay on Escherichia coli; 6.5% with Klebsiella pneumoniae; -0.56% with Candida albicans; -13.12% in the assay with Cryptococcus neoformans.

In the case of `CCC1OC(=O)C(C)C(OC2CC(C)(O)C(O)C(C)O2)C(C)C(O)C(C)(O)CC(C)C(=O)C(C)C(O)C1C` (centres undefined), the Inhibition in the assay with Staphylococcus aureus is -9.59%; with Acinetobacter baumannii, -2.14%; in the assay on Escherichia coli, 7.74%; in the assay with Klebsiella pneumoniae it was 3.36%; in the assay with Candida albicans, 1.65%; with Cryptococcus neoformans, -12.63%.

For `C=C1C(=O)O[C@@H]2[C@H]3O[C@]3(C)CC/C=C(\C)CC[C@@H]12`, the Inhibition is -12.66% in the assay on Staphylococcus aureus; 3.45% in the assay with Acinetobacter baumannii; 5.09% in the assay on Escherichia coli; 3.51% in the assay on Klebsiella pneumoniae; -8.82% in the assay with Cryptococcus neoformans.

For `CC1(C)CCCC2(C)C3=C(CCC12)C(=O)OC3` (centres undefined), the Inhibition with Staphylococcus aureus was 10.53%; in the assay with Acinetobacter baumannii it was -0.35%; in the assay on Escherichia coli, 1.76%; with Klebsiella pneumoniae, 7.04%; with Candida albicans, 0.95%; in the assay with Cryptococcus neoformans, -15.17%.

For the molecule `COC(=O)[C@@H]1[C@H]2C[C@@H]3c4[nH]c5ccccc5c4CCN3C[C@@H]2CC[C@@H]1O`, the Inhibition was 20.93% in the assay on Staphylococcus aureus; -4.53% in the assay on Acinetobacter baumannii; 11.73% in the assay with Escherichia coli; -5.72% with Klebsiella pneumoniae; -3.73% in the assay on Candida albicans; -8.25% with Cryptococcus neoformans.

With `CCCCCc1cc(O)cc2c1Oc1cc(O)cc(C(=O)CCCC)c1C(=O)O2`, the Inhibition with Staphylococcus aureus was 23.6%; in the assay with Acinetobacter baumannii, -18.85%; in the assay on Escherichia coli, 9.72%; with Klebsiella pneumoniae it was -6.31%; with Candida albicans, 2.52%; in the assay with Cryptococcus neoformans, -14.32%.

Regarding `C[C@@H]1C(=O)C[C@H]2C(C)(C)CCC[C@]2(C)[C@@]1(O)CCc1ccoc1`, the Inhibition is -11.22% in the assay with Staphylococcus aureus; -8.38% in the assay on Acinetobacter baumannii; 1.88% in the assay on Escherichia coli; -12.83% in the assay with Klebsiella pneumoniae; 5.12% in the assay on Candida albicans; -4.02% in the assay with Cryptococcus neoformans.

In the case of `CC1=C2[C@H]3OC(=O)[C@@H](C)[C@@H]3CC[C@@]2(C)C=C/C1=N\O`, the Inhibition is 19.54% in the assay with Staphylococcus aureus; -5.16% in the assay with Acinetobacter baumannii; 3.05% with Escherichia coli; 6.63% in the assay with Klebsiella pneumoniae; -0.24% with Candida albicans; -9.56% in the assay on Cryptococcus neoformans.

On to `CC1CC(O)C2C3(C)CCCC2(COC3=O)C12CCC1(CCOC1=O)O2` (centres undefined), for which the Inhibition is 0.12% in the assay on Staphylococcus aureus; -5.16% in the assay with Acinetobacter baumannii; 2.41% in the assay with Escherichia coli; 8.95% in the assay with Klebsiella pneumoniae; -0.89% in the assay with Candida albicans; -8.53% with Cryptococcus neoformans.

In the case of `COC(=O)[C@]1(C)CCC[C@]2(C)C3=CC(=O)[C@@]4(C(C)C)O[C@H]4[C@]3(O)CC[C@@H]12`, the Inhibition in the assay with Staphylococcus aureus was 16.23%; with Acinetobacter baumannii, -9.2%; in the assay on Escherichia coli, 10.18%; in the assay on Klebsiella pneumoniae, -2.04%; with Candida albicans, 3.2%; with Cryptococcus neoformans, -11.73%.

For the molecule `CC(=O)O.COc1ccc2c(=O)oc3c(OC)cc(CCN(C)C)c4c(=O)oc1c2c34`, the Inhibition was 18.21% in the assay on Staphylococcus aureus; -7.25% in the assay with Acinetobacter baumannii; 6.5% in the assay with Escherichia coli; 15.37% in the assay with Klebsiella pneumoniae; -2.47% with Candida albicans; -6.47% with Cryptococcus neoformans.

Take `COC(=O)C1C2CC3c4[nH]c5cc(OC)ccc5c4CCN3CC2CC(OC(=O)CCc2cc(OC)c(OC)c(OC)c2)C1OC` (centres undefined): the Inhibition with Staphylococcus aureus was 8.41%; in the assay with Acinetobacter baumannii it was -10.91%; with Escherichia coli, 1.29%; in the assay with Klebsiella pneumoniae it was -7.51%; in the assay with Candida albicans it was -0.42%; with Cryptococcus neoformans, -8.83%.
